Experimental data published in paper PMC7862700, “An all-to-all approach to the identification of sequence-specific readers for epigenetic DNA modifications on cytosine”.

Key:
Assay in all cases: DAPPL (digital affinity profiling via proximity ligation, sequencing); 10 mM Tris-HCl pH 7.5, 50 mM NaCl, 1 mM DTT, 4% glycerol, room temperature, 30 min; GST-TFs on glutathione beads, 16-mer random dsDNA library, 0.1% formaldehyde crosslink after washing; high values mean tight binding
Conditions in all cases: protein: recombinant; tags: N-terminal GST; dsDNA, one strand shown
FLI1 = target: T1, FLI1 (Homo sapiens, UniProt Q01543 1-452)
T1 sequence: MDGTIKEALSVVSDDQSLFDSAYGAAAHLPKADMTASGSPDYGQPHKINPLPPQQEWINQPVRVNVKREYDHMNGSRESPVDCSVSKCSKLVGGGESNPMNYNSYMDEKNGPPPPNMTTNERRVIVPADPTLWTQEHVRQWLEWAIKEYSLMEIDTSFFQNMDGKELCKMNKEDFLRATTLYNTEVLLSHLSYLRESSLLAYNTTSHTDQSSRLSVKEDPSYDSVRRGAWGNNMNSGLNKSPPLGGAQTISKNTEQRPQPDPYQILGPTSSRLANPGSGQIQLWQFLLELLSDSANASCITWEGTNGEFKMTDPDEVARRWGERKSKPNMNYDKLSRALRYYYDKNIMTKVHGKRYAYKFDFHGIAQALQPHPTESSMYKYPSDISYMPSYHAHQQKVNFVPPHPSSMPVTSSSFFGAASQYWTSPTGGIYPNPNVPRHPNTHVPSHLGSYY
In short: (§1)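 Sequencing on an Illumina NextSeq500 followed washing, crosslinking with 0.1% formaldehyde, proximity ligation (BsaI/T4 ligase, 1 h, 37 °C) and PCR amplification of pools that had been incubated for 30 min at room temperature with 200 nmole of a random double-stranded 16-mer DNA library in Tris/NaCl/DTT/glycerol buffer. Each pool held DNA-barcoded human transcription factors, expressed in yeast as GST fusions and captured on glutathione beads, plus a tag-only sample. Binding signal is a hexamer's read frequency for a factor divided by its frequency in the tag-only sample.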

ELK1 = target: T2, ELK1 (Homo sapiens, UniProt P19419 1-428)
T2 sequence: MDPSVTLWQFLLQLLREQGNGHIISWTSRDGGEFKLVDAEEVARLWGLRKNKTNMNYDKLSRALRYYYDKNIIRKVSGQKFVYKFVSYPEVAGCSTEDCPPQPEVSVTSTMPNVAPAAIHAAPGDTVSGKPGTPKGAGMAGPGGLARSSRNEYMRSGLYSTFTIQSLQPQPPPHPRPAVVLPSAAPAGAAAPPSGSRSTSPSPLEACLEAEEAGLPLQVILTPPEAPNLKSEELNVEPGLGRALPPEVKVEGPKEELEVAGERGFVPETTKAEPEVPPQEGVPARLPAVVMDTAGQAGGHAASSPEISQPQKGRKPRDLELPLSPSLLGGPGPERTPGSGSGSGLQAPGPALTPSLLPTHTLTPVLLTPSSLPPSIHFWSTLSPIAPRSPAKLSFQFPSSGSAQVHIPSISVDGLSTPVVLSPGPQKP
In short: as §1

GABPA = target: T3, GABPA (Homo sapiens, UniProt Q06546 1-454)
T3 sequence: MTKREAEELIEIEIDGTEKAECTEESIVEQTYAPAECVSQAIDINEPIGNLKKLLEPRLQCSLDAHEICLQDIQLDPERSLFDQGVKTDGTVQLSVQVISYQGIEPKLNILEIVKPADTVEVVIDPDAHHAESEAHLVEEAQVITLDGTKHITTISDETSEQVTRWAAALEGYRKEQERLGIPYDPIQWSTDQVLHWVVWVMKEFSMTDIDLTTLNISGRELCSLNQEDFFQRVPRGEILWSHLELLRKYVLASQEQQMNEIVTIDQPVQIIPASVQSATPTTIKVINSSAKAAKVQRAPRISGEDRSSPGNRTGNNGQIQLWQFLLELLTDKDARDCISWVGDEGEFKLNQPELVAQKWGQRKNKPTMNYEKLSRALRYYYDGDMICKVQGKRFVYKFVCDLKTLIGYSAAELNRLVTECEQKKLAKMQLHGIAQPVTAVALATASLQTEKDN
In short: as §1

ERG = target: T4, ERG (Homo sapiens, UniProt P11308 1-479)
T4 sequence: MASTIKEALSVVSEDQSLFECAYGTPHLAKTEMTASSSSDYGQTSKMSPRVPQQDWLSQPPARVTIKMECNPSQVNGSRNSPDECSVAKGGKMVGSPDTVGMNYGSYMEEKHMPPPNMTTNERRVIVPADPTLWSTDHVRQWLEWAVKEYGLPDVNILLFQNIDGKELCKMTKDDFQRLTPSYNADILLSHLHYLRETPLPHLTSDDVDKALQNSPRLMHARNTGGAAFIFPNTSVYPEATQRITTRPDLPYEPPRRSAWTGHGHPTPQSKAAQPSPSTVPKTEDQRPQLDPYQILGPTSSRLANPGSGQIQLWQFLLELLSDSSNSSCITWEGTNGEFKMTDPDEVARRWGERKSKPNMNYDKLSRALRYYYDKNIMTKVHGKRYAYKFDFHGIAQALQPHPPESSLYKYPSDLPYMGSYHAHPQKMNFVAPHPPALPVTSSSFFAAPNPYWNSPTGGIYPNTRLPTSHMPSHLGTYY
In short: as §1

ELF1 = ELF1 (Homo sapiens, UniProt P32519 1-619)
In short: as §1

EHF = target: T5, EHF (Homo sapiens, UniProt Q9NZC4 1-300)
T5 sequence: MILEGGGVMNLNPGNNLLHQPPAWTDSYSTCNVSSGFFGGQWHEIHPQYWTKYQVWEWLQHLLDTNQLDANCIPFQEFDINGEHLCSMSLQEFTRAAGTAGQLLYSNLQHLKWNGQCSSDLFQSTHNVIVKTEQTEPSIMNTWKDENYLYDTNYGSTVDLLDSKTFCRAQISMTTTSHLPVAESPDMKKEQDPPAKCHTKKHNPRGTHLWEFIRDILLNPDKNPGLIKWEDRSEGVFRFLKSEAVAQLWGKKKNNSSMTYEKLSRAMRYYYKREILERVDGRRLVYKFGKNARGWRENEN
In short: as §1

SPI1 = SPI1 (Homo sapiens, UniProt P17947 1-270)
In short: as §1

SPIB = SPIB (Homo sapiens, UniProt Q01892 1-262)
In short: as §1

ELK3 = target: T6, ELK3 (Homo sapiens, UniProt P41970 1-407)
T6 sequence: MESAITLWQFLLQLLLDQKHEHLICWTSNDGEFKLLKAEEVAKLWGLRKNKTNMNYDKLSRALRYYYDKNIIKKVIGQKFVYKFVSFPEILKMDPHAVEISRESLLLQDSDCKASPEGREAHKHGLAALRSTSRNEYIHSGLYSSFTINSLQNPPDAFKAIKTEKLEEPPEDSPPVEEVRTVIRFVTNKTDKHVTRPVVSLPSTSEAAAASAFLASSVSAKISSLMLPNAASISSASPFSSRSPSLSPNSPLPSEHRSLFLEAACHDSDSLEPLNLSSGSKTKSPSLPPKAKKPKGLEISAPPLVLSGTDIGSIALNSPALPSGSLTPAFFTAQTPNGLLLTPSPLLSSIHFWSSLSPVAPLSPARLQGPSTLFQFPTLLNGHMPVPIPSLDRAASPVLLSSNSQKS
In short: as §1

ELF1, sequence (P32519 whole entry): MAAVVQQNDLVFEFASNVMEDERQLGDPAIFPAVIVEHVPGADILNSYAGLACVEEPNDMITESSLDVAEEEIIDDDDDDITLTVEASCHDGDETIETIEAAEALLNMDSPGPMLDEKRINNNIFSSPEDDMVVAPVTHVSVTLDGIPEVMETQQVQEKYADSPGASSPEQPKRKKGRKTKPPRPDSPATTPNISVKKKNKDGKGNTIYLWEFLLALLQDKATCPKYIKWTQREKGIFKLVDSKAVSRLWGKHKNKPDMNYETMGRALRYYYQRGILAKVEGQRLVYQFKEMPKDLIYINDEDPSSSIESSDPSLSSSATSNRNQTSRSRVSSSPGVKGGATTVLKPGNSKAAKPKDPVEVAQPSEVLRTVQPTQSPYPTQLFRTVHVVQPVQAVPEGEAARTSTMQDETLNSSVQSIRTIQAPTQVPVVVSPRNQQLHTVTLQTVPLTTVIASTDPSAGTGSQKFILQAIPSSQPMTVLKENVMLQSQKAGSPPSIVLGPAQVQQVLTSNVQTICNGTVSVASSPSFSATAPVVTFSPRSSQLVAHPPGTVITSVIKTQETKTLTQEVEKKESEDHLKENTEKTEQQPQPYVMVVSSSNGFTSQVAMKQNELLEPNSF
SPIB, sequence (Q01892 whole entry): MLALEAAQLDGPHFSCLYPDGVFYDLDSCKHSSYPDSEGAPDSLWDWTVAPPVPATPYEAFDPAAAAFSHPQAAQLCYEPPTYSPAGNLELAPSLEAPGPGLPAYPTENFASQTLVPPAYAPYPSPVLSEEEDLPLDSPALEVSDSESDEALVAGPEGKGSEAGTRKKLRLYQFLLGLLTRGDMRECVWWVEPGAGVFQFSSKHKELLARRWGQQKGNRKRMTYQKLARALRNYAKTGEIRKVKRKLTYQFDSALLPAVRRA

Sequence | binding signal (FLI1) | binding signal (ELK1) | binding signal (GABPA) | binding signal (ERG) | binding signal (ELF1) | binding signal (EHF) | binding signal (SPI1) | binding signal (SPIB) | binding signal (ELK3)
CCCCTC | 1.48 fold enrichment (6-mer frequency, TF over GST control) | 1.29 fold enrichment (6-mer frequency, TF over GST control) | 1.45 fold enrichment (6-mer frequency, TF over GST control) | 1.28 fold enrichment (6-mer frequency, TF over GST control) | 1.43 fold enrichment (6-mer frequency, TF over GST control) | 1.31 fold enrichment (6-mer frequency, TF over GST control) | 1.39 fold enrichment (6-mer frequency, TF over GST control) | 1.55 fold enrichment (6-mer frequency, TF over GST control) | 1.37 fold enrichment (6-mer frequency, TF over GST control)
ACTCTT | 1.17 fold enrichment (6-mer frequency, TF over GST control) | 1.24 fold enrichment (6-mer frequency, TF over GST control) | 1.22 fold enrichment (6-mer frequency, TF over GST control) | 1.24 fold enrichment (6-mer frequency, TF over GST control) | 1.25 fold enrichment (6-mer frequency, TF over GST control) | 1.2 fold enrichment (6-mer frequency, TF over GST control) | 1.19 fold enrichment (6-mer frequency, TF over GST control) | 1.25 fold enrichment (6-mer frequency, TF over GST control) | 1.47 fold enrichment (6-mer frequency, TF over GST control)
TACCTT | 1.36 fold enrichment (6-mer frequency, TF over GST control) | 1.33 fold enrichment (6-mer frequency, TF over GST control) | 1.36 fold enrichment (6-mer frequency, TF over GST control) | 1.42 fold enrichment (6-mer frequency, TF over GST control) | 1.3 fold enrichment (6-mer frequency, TF over GST control) | 1.47 fold enrichment (6-mer frequency, TF over GST control) | 1.33 fold enrichment (6-mer frequency, TF over GST control) | 1.42 fold enrichment (6-mer frequency, TF over GST control) | 1.23 fold enrichment (6-mer frequency, TF over GST control)
AGCTAT | 1.21 fold enrichment (6-mer frequency, TF over GST control) | 1.14 fold enrichment (6-mer frequency, TF over GST control) | 1.23 fold enrichment (6-mer frequency, TF over GST control) | 1.17 fold enrichment (6-mer frequency, TF over GST control) | 1.16 fold enrichment (6-mer frequency, TF over GST control) | 1.23 fold enrichment (6-mer frequency, TF over GST control) | 1.15 fold enrichment (6-mer frequency, TF over GST control) | 1.26 fold enrichment (6-mer frequency, TF over GST control) | 1.24 fold enrichment (6-mer frequency, TF over GST control)
ATATTA | 1.08 fold enrichment (6-mer frequency, TF over GST control) | 1.11 fold enrichment (6-mer frequency, TF over GST control) | 1.12 fold enrichment (6-mer frequency, TF over GST control) | 1.09 fold enrichment (6-mer frequency, TF over GST control) | 1.16 fold enrichment (6-mer frequency, TF over GST control) | 1.08 fold enrichment (6-mer frequency, TF over GST control) | 1.03 fold enrichment (6-mer frequency, TF over GST control) | 1.16 fold enrichment (6-mer frequency, TF over GST control) | 1.13 fold enrichment (6-mer frequency, TF over GST control)
CCTCCC | 1.42 fold enrichment (6-mer frequency, TF over GST control) | 1.43 fold enrichment (6-mer frequency, TF over GST control) | 1.45 fold enrichment (6-mer frequency, TF over GST control) | 1.47 fold enrichment (6-mer frequency, TF over GST control) | 1.54 fold enrichment (6-mer frequency, TF over GST control) | 1.57 fold enrichment (6-mer frequency, TF over GST control) | 1.48 fold enrichment (6-mer frequency, TF over GST control) | 1.48 fold enrichment (6-mer frequency, TF over GST control) | 1.45 fold enrichment (6-mer frequency, TF over GST control)
ATGACC | 1.54 fold enrichment (6-mer frequency, TF over GST control) | 1.58 fold enrichment (6-mer frequency, TF over GST control) | 1.78 fold enrichment (6-mer frequency, TF over GST control) | 1.52 fold enrichment (6-mer frequency, TF over GST control) | 1.6 fold enrichment (6-mer frequency, TF over GST control) | 1.61 fold enrichment (6-mer frequency, TF over GST control) | 1.6 fold enrichment (6-mer frequency, TF over GST control) | 1.45 fold enrichment (6-mer frequency, TF over GST control) | 1.65 fold enrichment (6-mer frequency, TF over GST control)
